# In the supplement of paper PMC6522484:
# Where “and” joins values, the source holds several entries; their conditions need not be identical. Equal values may be shown once. ± gives the standard deviation of the averaged measurements.
# Tests used:
# [1] = test system: DLD1; test: cell viability (CellTiter-Glo) relative to plate median (fraction of plate median); higher = more viable cells; settings: 5 µM; treatment time 24 h; reporter: 7TFP
# Procedure, shortened: (§1)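 Two independent replicates were averaged for each reported value. Library compounds were applied at a final 5 µM for 24 h to colorectal cancer cell lines stably expressing lentiviral TCF/Wnt firefly luciferase reporters. Firefly luciferase or CellTiterGlo luminescence from each well was normalised to the plate median.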
# [2] = test system: HCT116; test: as above; settings: 5 µM; treatment time 24 h; reporter: TCF4/Wnt
# Procedure, shortened: as §1
# [3] = test system: SW480; test: as above; settings: 5 µM; treatment time 24 h; reporter: 7TFP
# Procedure, shortened: as §1
# [4] = test system: DLD1; test: TCF/Wnt firefly luciferase reporter signal relative to plate median (fraction of plate median); higher = higher Wnt reporter signal; settings: 5 µM; treatment time 24 h; reporter: 7TFP
# Procedure, shortened: as §1
# [5] = test system: SW480; test: as above; settings: 5 µM; treatment time 24 h; reporter: 7TFP
# Procedure, shortened: as §1
Compound,cell viability [1],cell viability [2],cell viability [3],TCF/Wnt firefly luciferase reporter signal [4],TCF/Wnt firefly luciferase reporter signal [5]
CC(=O)Oc1c(C)c(C)c2c(c1C)CCC(C)(CCCC(C)CCCC(C)CCCC(C)C)O2 (stereo not drawn) [alpha-TOCHOPHERYL ACETATE],1.06 ± 0.085,1.02 ± 0.092,1.06 ± 0.014,1.12 ± 0.18,1.09 ± 0.057
C=C1C2CC[C@@]3(C)[C@H](c4ccoc4)OC(=O)C[C@]13O[C@H]1CC(=O)C(C)(C)[C@H](C(O)C(=O)OC)[C@@]21C (stereo not given in full),0.97 ± 0.042,1.01 ± 0.087,0.991 ± 0.055,1.02 ± 0.11,1.02 ± 0.047
O=c1ccc2ccccc2o1,0.985 ± 0.11,1.01 ± 0.029,0.976 ± 0.014,1.09 ± 0.014,0.984 ± 0.018
CCCc1nc2c(C)cc(-c3nc4ccccc4n3C)cc2n1Cc1ccc(-c2ccccc2C(=O)O)cc1,0.975 ± 0.12,0.992 ± 0.054,1.01 ± 0.021,0.98 ± 0.028,1 ± 0.021
CCN1CCN(c2cc3c(cc2F)c(=O)c(C(=O)O)cn3C2CC2)CC1,1.01 ± 0.05,0.907 ± 0.038,0.921 ± 0.03,1.05 ± 0.074,0.9395 ± 0.005
Fc1ccc(C(c2ccc(F)cc2)N2CCN(C/C=C/c3ccccc3)CC2)cc1,1.06 ± 0.042,0.962 ± 0.069,1.06 ± 0.057,0.961 ± 0.18,0.917 ± 0.016
COc1c(OC)c2occc2c2oc(=O)ccc12,1.004 ± 0.0085,0.829 ± 0.16,1.02 ± 0.077,0.802 ± 0.21,0.948 ± 0.011
O=c1c(O)c(-c2ccccc2)oc2ccccc12,0.992 ± 0.026,0.961 ± 0.069,1 ± 0.027,1.1 ± 0.16,0.977 ± 0.1
OCc1cccnc1,0.978 ± 0.088,1.05 ± 0.17,0.934 ± 0.016,0.988 ± 0.12,0.917 ± 0.017
CC(=O)N[C@@H](CC(=O)N[C@@H](CCC(=O)O)C(=O)O)C(=O)O,1.01 ± 0.014,1.055 ± 0.0071,0.925 ± 0.011,0.958 ± 0.088,0.988 ± 0.032
NCCc1ccc(O)c(O)c1,0.922 and 1,1.05 and 1.1,0.998 and 0.98,1.01 and 1.02,0.963 and 0.967
CCCC1O[C@@H]2C[C@H]3[C@@H]4CCC5=CC(=O)C=C[C@]5(C)[C@H]4[C@@H](O)C[C@]3(C)[C@]2(C(=O)CO)O1 (stereo not given in full),1.03 ± 0.014,0.938 ± 0.1,0.912 ± 0.015,1.09 ± 0.071,0.81 ± 0.04
CCOc1ccc(C(=O)c2cc(O)c(OC)c(OC)c2O)cc1,0.982 ± 0.054,0.925 ± 0.11,0.9935 ± 0.0021,1.09,0.948 ± 0.062
CCCc1cc(OC)c2c(c1)OCO2,0.961 ± 0.11,0.939 ± 0.014,0.976 ± 0.049,0.958 ± 0.034,0.964 ± 0.065
C1CNCCN1,1.004 ± 0.0092,0.96 ± 0.071,0.987 ± 0.018,1.25 ± 0.021,1.05 ± 0.042
COC1(C)CCC2OC2(C)CCC2C1CC2(C)C (stereo not given),1.1 ± 0.099,0.97 ± 0.02,1.08 ± 0.042,0.934 ± 0.063,1.02 ± 0.044
CNCC[C@@H](Oc1ccccc1C)c1ccccc1,0.949 ± 0.073,0.941 ± 0.043,0.969 ± 0.021,1.02 ± 0.014,1.08 ± 0.042
COc1cc(C)cc2ccc(-c3ccc4c(c3O)[C@@H](C)N[C@H](C)C4)c(O)c12,1.17 ± 0.19,1.04 ± 0.077,1.05 ± 0.021,1.05,1.015 ± 0.0071
CC[C@]12CCCN3CCc4c(n(c5ccccc45)[C@@](O)(C(=O)OC)C1)[C@@H]32,1.02 ± 0.047,0.953 ± 0.096,1.03 ± 0.014,0.981 ± 0.11,0.971
C[C@@H]1C(=O)O[C@H]2C[C@@]34[C@H]5C[C@@H](C(C)(C)C)[C@]36[C@@H](OC(=O)[C@@H]6O)O[C@@]4(C(=O)O5)[C@]21O,1.07 ± 0.021,1.11 ± 0.064,0.99 ± 0.015,1.15 ± 0.021,1.03 ± 0.11
CC1/C(=N/O)C[C@@H]2C[C@H]1C2(C)C (stereo not given in full),1.07 ± 0.014,1.09 ± 0.014,1.02 ± 0.037,1.08 ± 0.042,0.919 ± 0.17
O=C(Nc1ccc([N+](=O)[O-])cc1Cl)c1cc(Cl)ccc1O,0.764 ± 0.05,0.614 ± 0.13,0.779 ± 0.3,0.92 ± 0.064,0.964 ± 0.22
COC(=O)C1=CO[C@@H](O[C@@H]2O[C@H](CO)[C@@H](O)[C@H](O)[C@H]2O)[C@@H]2[C@@H](C)CC(=O)[C@]12O,0.871 ± 0.067,0.88 ± 0.17,0.988 ± 0.06,1.04 ± 0.19,1.08 ± 0.035
COc1ccc2cc3[n+](cc2c1OC)CCc1cc2c(cc1-3)OCO2,1.04 ± 0.021,0.984 ± 0.011,1.02 ± 0.091,1.1 ± 0.085,0.954 ± 0.053
CCCCCC(C)N (stereo not given),1.02 ± 0.066,1.09 ± 0.021,0.954 ± 0.0099,1.14 ± 0.078,1.08 ± 0.057
Cc1ccc(C(=O)Nc2ccc(S(=O)(=O)O)c3cc(S(=O)(=O)O)cc(S(=O)(=O)O)c23)cc1NC(=O)c1cccc(NC(=O)Nc2cccc(C(=O)Nc3cc(C(=O)Nc4ccc(S(=O)(=O)O)c5cc(S(=O)(=O)O)cc(S(=O)(=O)O)c45)ccc3C)c2)c1,1.02 ± 0.068,0.929 ± 0.13,1.04 ± 0.035,0.936 ± 0.018,0.954 ± 0.11
CCC(=O)C(CC)C(O)C(C)CC(C)C1OC(=O)CC2(O)CC=C(C)C(O2)/C(C)=C/CCCC(OC2CC(OC(N)=O)C(O)C(C)O2)/C=C\C(C)C(O)C1C (stereo not given),1.08 ± 0.16,1,0.99 ± 0.015,0.87 ± 0.067,0.974 ± 0.025
COc1ccc2c(c1)CC[C@@H]1[C@@H]2CC[C@]2(C)[C@@H](O)CC[C@@H]12,0.928 ± 0.093,0.953 ± 0.15,1 ± 0.064,0.885 ± 0.18,0.969 ± 0.16
C[C@H]1CC2C3CCC4=CC(=O)C=C[C@]4(C)[C@@]3(F)[C@@H](O)C[C@]2(C)[C@@]1(O)C(=O)COP(=O)(O)O (stereo not given in full),0.93 ± 0.063,0.942 ± 0.028,0.952 ± 0.029,1.03 ± 0.09,1.06 ± 0.028
